Hits are enriched below; roughly 3.1% of the tested compounds scored in any of these assays.
BRCA1 expr up = qHTS Assay to Identify Small Molecule Activators of BRCA1 Expression; MCF7-BRCA1-FFLuc reporter, luminescence, 48 h; response scale: scaled: vehicle 0%, 10 µM genistein 100%; Potency, µM (highest dose often 46.1 µM), without a hit: at the highest dose activation, actives largely listed as activators; actives 1.1% (n = 380,000); AID 624202, 2012; further: potency means the concentration at half of the fitted maximal effect; nearly all actives have a fitted effect of over 80% in size
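MCF7-BRCA1-FFLuc, 2000 cells/well; 2 h attach, 37 °C/5% CO2; compound 48 h; luciferase substrate 15 min; luminescence end-point. Norm. to genistein 10 microM max activation and DMSO; concentration-response curves fitted.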
ELG1 DNA repair = qHTS screen for small molecules that inhibit ELG1-dependent DNA repair in human embryonic kidney (HEK293T) cells expressing luciferase-tagged ELG1; Potency, µM (highest dose often 46.1 µM), for the others: at the top dose activity change, negative = inhibition, hits mostly inhibitors; HEK293T ELG1-luciferase reporter, luminescence, 16 h; DNA damage induced by 5-fluorouridine; AID 504467, 2011; actives 2.3% (n = 330,000); further: potency means the concentration at half of the fitted maximal effect; on the % scale 0 is the no-effect control and ±100 the full control effect; nearly all actives have a fitted effect of over 55% in size
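Overnight (16 hr) co-exposure of 2,000 cells/well to 5-fluorouridine and compound at 37 °C preceded detection. Luciferase was quantified via ONE-Glo luminescence; loss of signal denotes inhibition.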
Nrf2 ARE act = qHTS of Nrf2 Activators. AID 624171, 2012. AREc32 ARE-luciferase reporter (MCF7-derived line), luminescence, 24 h. actives 0.31% (n = 410,000). Potency, µM (series often up to 46.1 µM), for the others: at the highest dose activation, most hits filed as activators; further: potency means the concentration at half of the fitted maximal effect; % of control where 0% means no effect; nearly all actives have a fitted effect of over 65% in size
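Luciferase luminescence (Steady-Glo, 30 min at room temperature) served as the read-out of ARE activation in AREc32 cells treated with compounds for 24 hr at 37 deg C.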
IL-2 act = qHTS of IL-2 Activators; IL-2 activation reporter assay, cell-based qHTS; stimulated with anti-CD3/CD4/CD28 beads; in transgenic mouse T cells; activation, % (series mostly up to about 46 µM); actives 0.065% (n = 360,000); in the data active means activation above about 50%; inconclusive means mostly about 30% to 49%; further: 0% is about no effect
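First, unstimulated transgenic mouse T cells were exposed to compound for 60 min. Next, anti-CD3/anti-CD4-coated beads with anti-CD28 were added. Finally, after 18 h at 37 degrees C, EGFP and DsRed were imaged.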
* marks the source's active call; other numbers are inactive results; ? = inconclusive; . = not tested or not shown. Unless noted, the call rests on the fitted dose curve; in most records, active means well fitted curve in the direction sought with a large enough effect; inconclusive means small, poorly fitted or top-dose-only effect, or another doubt; inactive means no such curve, though single readings can be large; an effect the other way counts as inactive or inconclusive.

SMILES	BRCA1 expr up	ELG1 DNA repair	Nrf2 ARE act	IL-2 act
C=CCn1cc(C(=O)NCC2CCCO2)c(=O)c2cc(S(=O)(=O)N3CCCCCC3)ccc21 (centres undefined)	-12%	10µM*	0%	-3
Cc1ccc(S(=O)(=O)N2C[C@H]3N(C(=O)OC(C)C)N(C(=O)OC(C)C)C[C@H](OC(=O)Nc4cccs4)[C@@]3(O)C2)cc1	-19%	.	8%	-3
Cc1cccc(-c2nnc(-c3cccc(NC(=O)Cc4cccs4)c3)o2)c1	13µM*	?	4%	-1
CCOC(=O)c1ccc(CNC(=O)CSc2nc(NC(=O)c3ccccc3)c3c(C)c(C)oc3n2)cc1	1%	15µM*	0%	-2
COc1ccc(-n2c(C)nc3c(cnn3-c3ccc(C)cc3)c2=O)cc1	-6%	?	2%	0
Cc1nnc(NC(=O)c2cc3ccccc3o2)s1	7.1µM*	?	2%	0
CCCCOC(=O)Nc1ccc(N2CCOCC2)cc1	4.5µM*	?	0%	2
BrC(/C=N/Nc1nc(N2CCOCC2)nc(N2CCOCC2)n1)=C/c1ccccc1	-27%	12µM*	?	-1
O=C(CN1CCN(S(=O)(=O)c2ccccc2)CC1)Nc1ccc([N+](=O)[O-])cc1	-21%	21µM*	0%	0
COc1ccc(CN2CCN(C(=O)c3cccc4ccccc34)CC2)cc1Br	-39%	?	0%	-3
CCCCOC(=O)c1ccc(N=Nc2c(C)c(C#N)c(O)[nH]c2=O)cc1	-8%	16%	11%	107*
Cc1ccnc(NC(=O)c2ccc(Cl)c(S(=O)(=O)N3CCCC3)c2)c1	7.1µM*	21%	0%	-4
O=C(N/N=C/C(Br)=C/c1ccccc1)c1cccs1	?	?	10µM*	0
COc1cc([N+](=O)[O-])ccc1-c1ccc(/C=N/NC(=O)c2ccccc2O)o1	.	15µM*	.	.
COc1ccc(OC)c(CNC(=O)Cn2nc(C)c3nn(-c4ccc(Cl)cc4)c(C)c3c2=O)c1	.	.	0%	.
COc1ccc(N2CCN(S(=O)(=O)CCNC(=O)COc3ccccc3F)CC2)cc1	.	.	1%	.
CCSc1nnc(Nc2ccc(C)cc2)s1	10µM*	?	3%	-1
Cc1cc(CN(C)C(=O)c2ccc3nc(Cc4ccccc4F)oc3c2)n[nH]1	-12%	8%	0%	-3
CCn1ccc2cc(S(=O)(=O)N3CCCN(C(=O)Nc4ccc(C)c(F)c4)CC3)ccc21	-36%	.	6%	.
CN1CCN(CCCNC(=O)c2cc3c(-c4ccc(Cl)cc4)nn(C)c3s2)CC1	-37%	?	20%	1
c1ccc(-c2ccccc2-c2nc(-c3ccncc3)no2)cc1	10%	5%	3%	1
CC(=O)c1c(C)[nH]c(C(=O)OCC(=O)Nc2cccc(S(=O)(=O)N3CCCC3)c2)c1C	-61%	?	5%	0
CC(=O)Nc1ccc(S(=O)(=O)N2CCN(Cc3ccccc3[N+](=O)[O-])CC2)cc1	-29%	9.2µM*	3%	-3
Cc1ccc(-c2nc(Nc3cccc(O)c3)c3ccccc3n2)cc1	-16%	21µM*	6%	1
O=C(CN1CCN(S(=O)(=O)N2CCCCCC2)CC1)Nc1cc(Cl)ccc1Cl	-18%	?	0%	-1
SMILES	BRCA1 expr up	ELG1 DNA repair	Nrf2 ARE act	IL-2 act
O=c1[nH]c2cc3c(cc2cc1CN(Cc1cccs1)Cc1nnnn1Cc1ccco1)OCCO3	-67%	?	2%	0
Cc1cc(=O)oc2c1ccc1oc(/C(=N/O)c3ccccc3)c(C)c12	-49%	16µM*	-1%	-2
O=C(NCCSc1ccccc1)c1cncc(Br)c1	7.9µM*	?	3%	0
CCCn1cnc2cc(NCc3ccccn3)ccc21	4µM*	?	0%	0
O=C(Nc1ccc(N2CCN(C(=O)c3ccccc3)CC2)cc1)c1ccc2c(c1)OCCO2	-12%	15µM*	0%	-5
O=C(NC1CCCCCCC1)c1ccc(F)cc1	2.8µM*	?	3%	0
CCCCOC(=O)CCc1nc2ccccc2[nH]c1=O	1%	29µM*	-1%	-1
O=C(N/N=C/c1c(O)n(Cc2ccccc2)c(=O)c2ccccc12)c1cccnc1	0%	?	0%	-3
Cc1onc(-c2ccccc2Cl)c1C(=O)NCCCc1ccccc1	-10%	13%	0%	-2
C=C1C(=O)O[C@@H]2[C@H]1[C@@H](OC(=O)/C(C)=C/C)C/C(C)=C\C(=O)/C=C(\C)[C@@H]2O	-64%	?	?	-1
COc1ccc(Nc2nc(-c3ccccc3O)nc3ccccc23)cc1	-51%	?	4%	-5
Oc1ccccc1-c1nnc(COc2ccc(Cl)cc2Cl)o1	13µM*	?	5%	2
CCC(CC)C(=O)Nc1cc(-c2cccc(C)c2)nn1-c1ccccc1	0%	.	0%	.
Cc1ccc(Nc2nc(N)nc(CN3CCN(Cc4ccc5c(c4)OCO5)CC3)n2)cc1Cl	-35%	?	0%	-3
CC(C)NC(=O)N1CCN(S(=O)(=O)c2ccc3c(ccn3C)c2)CC1	17%	.	-1%	.
COc1ccc(CN2CCN(C(=O)c3ccc4nc(N5CCOCC5)sc4c3)CC2)c(OC)c1OC	-18%	21µM*	2%	3
Cc1nn2c(N3CCN(C)CC3)c3c(nc2c1-c1ccccc1)CCCC3	-85%	-1%	4%	-3
COc1ccc(/C=C/C(=O)NC(=S)Nc2ccccc2)cc1OC	-26%	?	2%	0
COc1ccc(Cl)cc1NC(=O)NCCc1c(C)nn(C)c1C	15%	.	-1%	.
COc1ccc(C)c2sc(N(Cc3cccnc3)C(=O)C3CCCCC3)nc12	.	.	3%	.
COc1ccc(CCN(C)Cc2ccc(C(=O)Nc3ccccc3)cc2)cc1OC	7%	7.3µM*	-1%	-3
COc1ccc2c(c1)[nH]c1c(N3CCN(Cc4ccc5c(c4)OCO5)CC3)ncnc12	-78%	21µM*	0%	-1
CCOC(=O)c1sc(N(Cc2ccccc2)C(=O)COC(=O)c2ccccc2O)nc1C	40%	23%	-1%	0
C=CCN(c1ccccc1)S(=O)(=O)c1cccc(C(=O)NCc2ccncc2)c1	-10%	8.2µM*	2%	-5
Cc1cccnc1NC(=O)CNC(=O)c1cccs1	-4%	1%	0%	-2
SMILES	BRCA1 expr up	ELG1 DNA repair	Nrf2 ARE act	IL-2 act
CC1Cc2ccccc2N1C(=O)C1CCCN(S(=O)(=O)c2cccc3cccnc23)C1 (centres undefined)	-42%	21µM*	3%	-4
CC1CCCN(S(=O)(=O)c2ccc(NC(=O)c3nc(SC(C)C)ncc3Cl)cc2)C1 (centres undefined)	.	.	-1%	.
COc1ccc2[nH]c3c(=O)n(Cc4ccc(C(=O)N5CCCCCC5)cc4)c(=S)[nH]c3c2c1	-9%	?	1%	1
O=C(CSc1nnnn1-c1ccc2c(c1)OCCO2)Nc1nc2c(s1)CCCC2	-41%	21µM*	3%	-1
CCC(CC)C(=O)Nc1ccc(OCc2cc(=O)n3ccc(C)cc3n2)cc1	.	.	3%	.
S=c1[nH]cnc2scc(-c3ccc(Cl)cc3)c12	-23%	16µM*	0%	-2
